{"source": "PubChem BioAssay", "note": "A number with no mark means an inactive call. Activity calls are given as the source filed them. The rule behind the calls is not given here."}
{"experiment": "chitosan synthesis blockers in C. neoformans – flow cytometry, Cibacron Brilliant Red staining (AID 1347148);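 note: compound exposure lasted three days at 37 degrees C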", "conditions": "Cryptococcus neoformans chitosan, active compounds read low; at 10 µM unless noted"}
{"smiles": "C=C1[C@@H](O)C2O[C@@]3(CCC2O[C@@H]1C(O)C[C@H](C)C1O[C@@]2(CCCCO2)CC[C@H]1C)CC[C@@H](/C=C/[C@@H](C)[C@@H]1CC(C)=C[C@@]2(O[C@H](C[C@@](C)(O)C(=O)O)CCC2O)O1)O3", "note": "(some centres undefined)", "fold fluorescence": "14.3 [at 6.2 µM]"}
{"smiles": "CCCCCCCCCCCCCCCC(=O)OC[C@@H](COP(=O)([O-])OCC[N+](C)(C)C)OC(C)=O", "fold fluorescence": 4.75}
{"smiles": "CNc1ccc2oc(C[C@H]3OC4(CC[C@H]3C)O[C@@H](C(C)C(=O)c3ccc[nH]3)[C@@H](C)C[C@@H]4C)nc2c1C(=O)O", "note": "(some centres undefined)", "fold fluorescence": "5.79 [at 95.5 µM]"}
{"smiles": "CC1=C2C[C@@H]3[C@H](CC=C4C[C@H](O)CC[C@]43C)[C@H]2CC[C@@]12O[C@H]1C[C@@H](C)CN[C@@H]1[C@@H]2C", "fold fluorescence": "14.9 [at 121.5 µM]"}
{"smiles": "COc1ccc(C(=O)OC2CCC3(C)C4CCC5C6(O)CC(O)C7(O)C(CN8CC(C)CCC8C7(C)O)C6(O)CC53OC24O)cc1OC", "note": "(centres undefined)", "fold fluorescence": "11.6 [at 74.2 µM]"}
{"smiles": "Cc1c(C(=O)c2cccc3ccccc23)c2cccc3c2n1[C@@H](CN1CCOCC1)CO3", "fold fluorescence": 4.51}
{"smiles": "O[C@@H]1[C@@H]2[C@@H](O)CCCN2C[C@@H]1O", "fold fluorescence": "5.36 [at 288.7 µM]"}
{"smiles": "CC(C)[C@@H]1NC(=O)[C@H](C(C)C)OC(=O)[C@@H](C(C)C)NC(=O)[C@@H](C)OC(=O)[C@@H](C(C)C)NC(=O)[C@H](C(C)C)OC(=O)[C@@H](C(C)C)NC(=O)[C@@H](C)OC(=O)[C@H](C(C)C)NC(=O)[C@H](C(C)C)OC(=O)[C@H](C(C)C)NC(=O)[C@H](C)OC1=O", "fold fluorescence": "7.5 [at 45 µM]"}
{"smiles": "CCNC(=O)[C@@H]1O[C@H](n2cnc3c(N)ncnc32)C(O)[C@@H]1O", "note": "(some centres undefined)", "fold fluorescence": "4.97 [at 162.2 µM]"}
{"smiles": "O=C1CS[C@@H](c2ccccc2Cl)c2cc(Cl)ccc2N1", "fold fluorescence": "10.4 [at 154.2 µM]"}
{"smiles": "CC(=O)NC1C(OC2OC(CC(O)C3OC(n4ccc(=O)[nH]c4=O)C(O)C3O)C(O)C(O)C2NC(=O)/C=C\\CC(C)C)OC(CO)C(O)C1O", "note": "(centres undefined)", "fold fluorescence": "7.24 [at 69.6 µM]"}
{"smiles": "COC(=O)[C@]1(O)C[C@@H]2O[C@@]1(C)n1c3ccccc3c3c4c(c5c6ccccc6n2c5c31)C(=O)NC4", "fold fluorescence": "6.41 [at 10.7 µM]"}
{"smiles": "CC(C)NC[C@H](O)c1ccc(N)c(C#N)c1", "fold fluorescence": "4.74 [at 228 µM]"}
{"smiles": "CCCC[C@H](C)[C@H](OC(=O)C[C@H](CC(=O)O)C(=O)O)[C@@H](C[C@H](C)C[C@@H](O)CCCC[C@H](O)C[C@@H](O)[C@@H](C)N)OC(=O)C[C@@H](CC(=O)O)C(=O)O", "fold fluorescence": "2.99 [at 69.3 µM]"}
{"smiles": "C#CCN(C)[C@@H](C)Cc1ccccc1", "fold fluorescence": "5.04 [at 267 µM]"}
{"smiles": "CN1C(=O)[C@@]23CC4=CC=C[C@@H](O)[C@@H]4N2C(=O)[C@]1(CO)SS3", "fold fluorescence": "7.1 [at 153.2 µM]"}
{"smiles": "CC(C)[C@@]1(O)[C@H](OC(=O)c2ccc[nH]2)[C@]2(O)[C@]3(C)C[C@@]4(O)O[C@]5([C@@H](O)[C@H](C)CC[C@@]35O)[C@]2(O)[C@@]41C", "fold fluorescence": "3.48 [at 101.3 µM]"}
{"smiles": "C=C1C(=O)O[C@H]2C[C@H](C)[C@H]3C=CC(=O)[C@]3(C)[C@H](O)[C@@H]12", "fold fluorescence": "9.09 [at 190.6 µM]"}
{"smiles": "C=C1[C@@H](C)[C@H]2[C@H](Cc3ccccc3)NC(=O)[C@]23[C@H](OC(C)=O)/C=C/[C@](C)(O)C(=O)[C@@H](C)C/C=C/[C@H]3[C@@H]1O", "fold fluorescence": "11.8 [at 98.5 µM]"}
{"smiles": "C[C@@]1(CO)[C@H]2CC[C@@H]3C[C@H]4C[C@@]3(CC[C@@]4(O)CO)[C@]2(C)CC[C@@H]1O", "fold fluorescence": "13 [at 147.7 µM]"}
{"smiles": "CC1(C)[C@@H](O)C[C@H]2[C@](C)(O)[C@@H]3CCC4[C@@H](O)[C@@]3(C[C@@H](O)[C@@]21O)C[C@@]4(C)O", "fold fluorescence": "2.34 [at 135 µM] (active)"}
{"smiles": "OC[C@@H]1O[C@H](n2cnc3cc(Cl)c(Cl)cc32)C(O)[C@@H]1O", "note": "(some centres undefined)", "fold fluorescence": "3.08 [at 156.7 µM]"}
{"smiles": "CCCCCc1cc(O)c2c(c1)OC(C)(C)[C@H]1CCC(C(=O)O)=CC21", "note": "(some centres undefined)", "fold fluorescence": 7.25}
{"smiles": "C=C(C)[C@@H]1O[C@@H]2CC[C@]3(C)[C@](O)(CC[C@@H]4[C@H]5OC(C)(C)[C@@H]6C[C@H]7C(=C)Cc8c(Cl)cc9[nH]c(c5c9c8[C@]76O)[C@]43C)[C@@]23O[C@H]3[C@@H]1O", "fold fluorescence": "6.21 [at 78.8 µM]"}
